# Screens: PubChem, National Center for Advancing Translational Sciences (NCATS)
# Rows were chosen to be rich in hits. Some 2.2% of all compounds tested hit in one or more screens of this group.
# TDP-43 yeast inh: qHTS of TDP-43 Inhibitors. TDP-43 expressing yeast growth rescue, BacTiter-Glo, 24 h. 1.8% of 410,000 active. Potency, µM (highest dose often 46.1 µM), inactives show at the top dose growth rescue (activation), actives largely listed as activators; further: % of control where 0% means no effect; nearly all actives have a fitted effect of over 50% in size
#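 Cell-based yeast growth screen: TDP-43 expression induced in galactose, inoculum OD600=0.02 after raffinose pregrowth to mid-log. Read-out BacTiter-Glo luminescence at 24 hr, 30 deg C; inhibition of toxicity seen as signal increase.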
# ERG Ets-DNA blk: qHTS for Small Molecule Inhibitors of the ERG Ets/DNA interaction | Potency, µM (series often up to 76.9 µM), inactives show at the top dose FP activity, negative = inhibition, actives largely listed as inhibitors | 0.028% of 370,000 active | fluorescence polarization, His-ERG Ets domain / labelled DNA; active means well fitted inhibition curve with a large enough effect in the polarisation, with a control signal flat; inconclusive means small, poorly fitted or top-dose-only effect, or effect the other way, or a change in a side signal; inactive means no such curve, though single readings can be large or run the other way; the % refers to the polarisation;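 further: polarization taken with two DNA probes labelled with fluorescein and Texas red; % of control where 0% means no effect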
# Target sequence (P11308 whole entry, looked up, the tested form may be a part): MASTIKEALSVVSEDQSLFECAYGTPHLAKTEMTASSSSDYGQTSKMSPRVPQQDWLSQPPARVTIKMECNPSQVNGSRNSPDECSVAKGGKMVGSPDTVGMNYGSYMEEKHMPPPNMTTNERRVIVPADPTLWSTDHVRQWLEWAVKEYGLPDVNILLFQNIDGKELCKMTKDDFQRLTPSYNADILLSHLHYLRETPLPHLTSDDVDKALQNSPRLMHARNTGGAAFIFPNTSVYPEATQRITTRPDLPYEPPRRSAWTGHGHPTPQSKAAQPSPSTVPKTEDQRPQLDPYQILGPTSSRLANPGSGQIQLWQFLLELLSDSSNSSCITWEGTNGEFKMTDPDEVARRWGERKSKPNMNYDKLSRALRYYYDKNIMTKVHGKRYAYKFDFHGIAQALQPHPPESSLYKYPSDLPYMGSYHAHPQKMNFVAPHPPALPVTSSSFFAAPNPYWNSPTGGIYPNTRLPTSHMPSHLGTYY
#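 His-tagged ERG Ets domain (1 uM in the protein solution; 300mM KCl, 50mM Tris-HCl, 1mM EDTA, 1mM DTT, pH 7.5) received compound, then a probe mix of 5 nM fluorescein-DNA and 100nM Texas-615-DNA. Fluorescence polarization was read for both dyes.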
# aSyn yeast inh: qHTS of alpha-syn Inhibitors; Yeast expressing alpha-synuclein, growth rescue, BacTiter-Glo, 24 h; Potency, µM (highest dose often 46.1 µM), for the others: top-dose growth rescue (activation), usual class: activators; 0.14% of 370,000 active; further: % of control where 0% means no effect; nearly all actives have a fitted effect of over 65% in size
#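 Screening used galactose-induced yeast with toxic alpha-synuclein levels, exposed to compound for 24 hr at 30 deg C. Cell growth, read with BacTiter-Glo luminescence, gave the measured signal.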
# Mito fusion yeast: qHTS Assay for Small Molecule Inhibitors of Mitochondrial Division or Activators of Mitochondrial Fusion. AID 485298, 2010. Potency, µM (top dose mostly 46.1 µM), inactives show top-dose growth rescue (activation), hits mostly activators. S. cerevisiae fusion-defective mutant growth rescue, CellTiterGlo 48 h. 0.23% of 320,000 active; further: % of control where 0% means no effect; nearly all actives have a fitted effect of over 45% in size
#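 S. cerevisiae fusion-defective temperature-sensitive mutants (e.g. fzo1-1, mgm1-5) grown 48 h at 37C in YPEG (ethanol/glycerol non-fermentable) medium with 23 nl compound per well; growth rescue read as CellTiterGlo luminescence.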
# Abeta rescue: qHTS for compounds that reverse cellular toxicity of Amyloid beta (A-beta) peptide in yeast: Primary Screen; yeast expressing A-beta42, growth rescue, OD600, 48 h; response scale: 0% DMSO, 100% iron-clioquinol control; Potency, µM (series often up to 46.1 µM), usual class: activators; 0.063% of 410,000 active; further: nearly all actives have a fitted effect of over 55% in size
#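 Yeast A-beta toxicity model in growth medium with pinned compounds, 48 h at 30 C; growth read as absorbance at 600 nm. Normalized to FeCl3/clioquinol equimolar mix (positive) and DMSO (negative).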
# FUS yeast rescue: qHTS for Suppressors of FUS Proteinopathy: Primary screen using FUS-linked yeast assay | AID 1347120, 2019 | 0.24% of 390,000 active | S. cerevisiae FUS-expressing, growth rescue, OD600, 24 h | Potency, µM (titrated, usually from 76.6 µM), usual class: activators;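 further: plate controls were DMSO vehicle for no effect and reference control for full effect; nearly all actives have a fitted effect of over 55% in size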
#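 Quantitative HTS measuring growth restoration of FUS-toxic yeast. Galactose-induced cells (OD 0.005) were exposed 24hr at 30C to compounds at several concentrations, then absorbance at 600 nm was recorded.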
# Active calls of the source: *; i = inactive; ? = inconclusive; nt = no result shown; [ ] = another dose, or the depositor's remark. Unless noted, the call rests on the fitted dose curve; in most records, active means well fitted curve in the direction sought with a large enough effect; inconclusive means small, poorly fitted or top-dose-only effect, or another doubt; inactive means no such curve, though single readings can be large; an effect the other way counts as inactive or inconclusive. Potency means the concentration at half of the fitted maximal effect.
SMILES,TDP-43 yeast inh,ERG Ets-DNA blk,aSyn yeast inh,Mito fusion yeast,Abeta rescue,FUS yeast rescue
CC(=O)NCCc1nc(-c2ccc(Cl)cc2)no1,-1%,-1%,7%,nt,i,i
Nc1[nH]ncc1N=Nc1ccc(Cl)cc1,18µM*,2%,15%,-1%,i,i
C/C(=N\OC(=O)NC1CCCCC1)c1sc(-c2ccccc2)nc1C,20µM*,-3%,nt,-25%,i,i
Cc1ccc(CSCCNC(=O)CCSc2ccccc2)cc1,7%,-2%,-2%,2%,i,i
c1ccc(-c2n[nH]c3c2CCC3)cc1,?,-11%,7%,-9%,?,i
Cc1nc([N+](=O)[O-])c(Br)n1CC(=O)c1ccccc1,16%,1%,14%,-19%,i[9.22 µM],i
COc1cc(NC(=O)CCc2c(C)nc3c4c(C)cc(C)nc4nn3c2C)cc(OC)c1,11%,-5%,nt,nt,i,i
CCOC(=O)CSc1nnc2n(-c3ccccc3)c(=O)c3c4c(sc3n12)CC(C(C)(C)C)CC4 (centres undefined),35µM*,-5%,nt,nt,i,?
COc1ccc(CCNC(=O)Cn2c(=O)n(-c3ccc(C)c(C)c3)c(=O)c3c(C)c(C)sc32)cc1OC,25%,-3%,nt,nt,i,i
Nn1c(SCC(=O)Nc2ccccc2-c2ccccc2)nnc1-c1cc(-c2ccccc2)n[nH]1,nt,nt,nt,nt,nt,i
Cc1ccc(N2C(=O)[C@@H]3[C@H](C2=O)[C@H]2C=C(C(=O)c4ccccc4)C=CN2[C@@H]3C(=O)c2ccc(Cl)cc2)cc1,-19%,4%,0%,-6%,i,28µM*
COc1cc(OC)cc(C(=O)NC(=S)NNC(=O)Cc2cccs2)c1,13µM*,14%,?,15%,i,i
O=C(NC(=S)NNC(=O)[C@H]1C[C@@H]1c1ccccc1)c1ccc(F)cc1,10µM*,2%,3.5µM*,?,?,i
O=C(NCCc1c[nH]c2ccccc12)[C@H](Cc1c[nH]c2ccccc12)NC1(C(=O)NC2CCCCC2)CCCCCCC1,nt,nt,nt,nt,nt,i
COC(=O)c1ccc(N(CC(=O)NC2CCCC2)C(=O)c2ccc(C)s2)cc1,-11%,33%,3%,-17%,i,i
Cc1ccc(CNS(=O)(=O)c2c(C)nc3sc(C)cn3c2=O)cc1,3%,3%,nt,nt,i,i
CCCOC(=O)c1cccc(Nc2nc(C(=O)OCC)nc3ccccc23)c1,22µM*,-4%,nt,nt,i,i
CC(C)c1ccc(Nc2nc(N3CCOCC3)nc(N3CCOCC3)n2)cc1,?,nt,16%,nt,i,i
COCCn1c(C)cc(C(=O)CSc2nnc(-c3cccnc3)n2-c2ccccc2F)c1C,11%,5%,nt,3%,i,20µM*
CCN(CC)CCSc1nnc2c3cc(F)ccc3n(C)c2n1,-15%,-1%,nt,nt,i,i
COc1cccc(Cn2c(=O)n(CC3CCC(C(=O)N4CCCCC4)CC3)c(=O)c3sccc32)c1 (centres undefined),?,5%,nt,nt,i,20µM*
Cc1ccc(Cl)cc1N1CCN(S(=O)(=O)c2c(C)noc2C)CC1,12%,-10%,-5%,18µM*,i,i
CC(=O)c1ccc(Sc2ccccc2N)c([N+](=O)[O-])c1,?,0%,-6%,12%,i,i
NC(=O)/C=C/C(=O)Nc1ccc(Cl)cc1,20µM*,8%,15%,-24%,i,i
Cc1cc(C(=O)N2CCC(C)(C(=O)NS(=O)(=O)C3CC3)C2)n(C(C)(C)C)n1 (centres undefined),1%,nt,-4%,nt,i,i
